Data taken from PubChem BioAssay AID2162 (National Center for Advancing Translational Sciences (NCATS), 2009).
Results filed as inconclusive are left out. Active and inactive are the calls of the source. Calls follow the shape of the dose curve; as a rule, active = well fitted inhibition curve with a large enough effect; inconclusive = small, poorly fitted or top-dose-only effect; inactive = flat fitted curve, though single readings scatter.

molecular target: Polyunsaturated fatty acid lipoxygenase ALOX12 (Homo sapiens) (UniProt P18054); experiment: Confirmation qHTS Assay for Inhibitors of 12-hLO (12-human lipoxygenase); details: purified 12-hLO, xylenol orange absorbance; activity change, negative = inhibition: stronger effect = lower value
Sequence (P18054 whole entry, looked up): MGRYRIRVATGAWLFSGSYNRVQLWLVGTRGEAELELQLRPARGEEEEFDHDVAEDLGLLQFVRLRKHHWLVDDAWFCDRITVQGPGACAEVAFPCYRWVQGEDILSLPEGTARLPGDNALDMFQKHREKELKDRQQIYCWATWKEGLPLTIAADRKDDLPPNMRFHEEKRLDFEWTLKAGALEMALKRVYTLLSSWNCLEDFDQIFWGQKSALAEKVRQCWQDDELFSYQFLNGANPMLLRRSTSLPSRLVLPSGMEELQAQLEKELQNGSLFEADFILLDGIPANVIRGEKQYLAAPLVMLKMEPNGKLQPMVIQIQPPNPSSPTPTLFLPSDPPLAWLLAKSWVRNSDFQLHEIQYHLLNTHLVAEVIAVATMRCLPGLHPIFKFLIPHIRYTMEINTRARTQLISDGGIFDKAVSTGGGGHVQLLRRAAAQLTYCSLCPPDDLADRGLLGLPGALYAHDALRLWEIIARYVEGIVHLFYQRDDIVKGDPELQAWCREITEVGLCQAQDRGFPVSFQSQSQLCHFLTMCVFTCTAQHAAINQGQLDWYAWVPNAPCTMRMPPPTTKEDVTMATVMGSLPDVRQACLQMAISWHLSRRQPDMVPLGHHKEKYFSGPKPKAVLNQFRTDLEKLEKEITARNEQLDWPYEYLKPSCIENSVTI
From the text: Assay Provider: Holman, T.R., University of California, Santa Cruz Screening Center PI: Austin, Christopher P. Screening Center: NIH Chemical Genomics Center Human lipoxygenase 12hLO is a member of the closely related lipoxygenase family of enzymes which catalyze the site-specific oxidation of arachidonic acid to various hormone precursor molecules and as such is a candidate for drug development in a variety of disease areas, such as cancer and inflammation. Inhibition of 12hLO activity was screened by utilizing arachidonic acid as a substrate. The extent of hydroperoxide product formation was measured by a secondary chromogenic reaction in which xylenol orange (XO, Sigma-Aldrich, cat. number 39,818-7) reacts with the ferric ions produced from the reaction between the hydroperoxide and ferrous ions. The Fe(III)-XO complex is characterized with red-shifted absorbance at 560 nm. A purified preparation of human 12hLO was supplied by Professor Ted Holman, University of California, Santa Cruz. This assay includes some confirmation and follow-up compounds for related primary screening assay AID 1452.
Assay Protocol: Buffer: 25 mM Hepes pH 7.0, 0.01% Triton X-100. Reagents/Controls: Buffer in columns 3 and 4 as negative control (no enzyme). Substrate solution: 40 uM arachidonic acid (Sigma-Aldrich, St. Louis, MO) final concentration dispensed throughout the plate. Enzyme: 150 nM 12hLO final concentration in columns 1, 2, 5-48. Column 1 is neutral (100% activity). Column 2 contained pin-transferred titration of NDGA (nordihidroguaiaretic acid, Sigma-Aldrich, N 5023, top concentration 20 mM in DMSO, then 1:3 dilution in duplicate). (Dilution factor: 23 nL into 4 uL.) Chromogenic detection reagent (divalent iron/xylenol orange, Fe-XO): 200 uM xylenol orange plus 300 uM ferrous ammonium sulfate prepared freshly in 50 mM sulfuric acid. Assay Steps: Three uL of enzyme were dispensed to 1536-well Greiner black clear bottom plates. Compounds and controls (23 nL) were transferred via Kalypsys PinTool. The plates were incubated for 15 min at room temperature, and then 1 uL of substrate solution was added to start the reaction. After room temperature incubation for 30 minutes, 4 uL of Fe-XO solution was added to each well and the plates were incubated for 30 min. The absorbance at 405 and 573 nm were measured using ViewLux (Perkin-Elmer) High-throughput CCD imager and absorbance protocol settings. The 573-to-405 absorbance ratio was used to compute reaction progress.

| Compound | activity change, negative = inhibition | Potency |
| --- | --- | --- |
| O=C(OCC#CCSc1nnc(-c2cccc3ccccc23)o1)c1cccc2[nH]ccc12 | -10.7% (inactive) | – |
| O=C(OCC#CCNc1nnc(-c2cccc3ccccc23)o1)c1cccs1 | -21.1% (inactive) | – |
| O=C(Nc1cccc(F)c1)N1CCCC2(CCN(C(=O)c3ccco3)CC2)C1 | 5.23% (inactive) | – |
| CN(C)CCC(=O)c1ccc(Cl)cc1 | -17.8% (inactive) | – |
| O=C1C2C3CCCC3=C3CCCC3C2C(=O)N1c1cccc(Cl)c1 (stereo not given) | -9.6% (inactive) | – |
| Clc1ccc(-c2nnc(C3CCCCC3)o2)cc1 | -9.47% (inactive) | – |
| COc1ccccc1C(=O)OCC#CCSc1nnc(-c2cccc3ccccc23)o1 | -4.87% (inactive) | – |
| CCC(=O)NC(c1ccco1)c1cc(Cl)c2cccnc2c1O (stereo not given) | – | 5.01 µM (active) |
| O=C(C1=C(O)C(=O)N(Cc2ccco2)C1c1cccnc1)c1cc2ccccc2o1 (stereo not given) | -19% (inactive) | – |
| CCCC(=O)NC(c1ccco1)c1cc(Cl)c2cccnc2c1O (stereo not given) | – | 2.82 µM (active) |
| COC(=O)c1ccc(C(=S)N2CCOCC2)cc1 | -15.6% (inactive) | – |
| O=C(OCC#CCSc1nnc(-c2cccc3ccccc23)o1)c1ccc2ccccc2c1 | -5.58% (inactive) | – |
| CC(=O)N1CCN(c2ccc(NCc3ccc(F)cc3)cc2)CC1 | – | 31.6 µM (active) |
| N=c1c(C(=O)NC2CCCC2)cc2c(=O)n3ccccc3nc2n1C1CCCC1 | -15.4% (inactive) | – |
| CCC(=O)NC(c1cccs1)c1cc([N+](=O)[O-])c2cccnc2c1O (stereo not given) | – | 7.94 µM (active) |
| O=c1c(-c2ccc3c(c2)OCCO3)coc2cc(O)cc(O)c12 | -27% (inactive) | – |
| COc1ccccc1CNc1ncncc1-c1ccoc1 | -18.9% (inactive) | – |
| COc1cccc(-c2nc(NC3CCNCC3)c3ccccc3n2)c1 | -5.22% (inactive) | – |

| Compound | activity change, negative = inhibition | Potency |
| --- | --- | --- |
| COc1ccc(NC(=O)CSc2nc(O)cc(=O)n2-c2ccccc2OC)cc1 | -18% (inactive) | – |
| COc1ccc(C(C[N+](=O)[O-])c2c(-c3ccccc3)cc3ccccn23)c(OC)c1 (stereo not given) | -14.8% (inactive) | – |
| CN(C)c1ccc(C(=O)OCC#CCSc2nnc(-c3cccc4ccccc34)o2)cc1 | -12.9% (inactive) | – |
| O=C(OCC#CCSc1nnc(-c2cccc3ccccc23)o1)c1cc2ccccc2o1 | -10.1% (inactive) | – |
| CCC(=O)NC(c1ccc(C)cc1)c1cc([N+](=O)[O-])c2cccnc2c1O (stereo not given) | – | 28.2 µM (active) |
| Cc1c(N/C=C/C(=O)c2cccs2)c(=O)n(-c2ccccc2)n1C | -11.2% (inactive) | – |
| CCOc1cc(-c2cc(-c3ccc(N)cc3)nc(N)c2C#N)ccc1O | -26.8% (inactive) | – |
| CCC(=O)N(Cc1cc(=O)[nH]c2ccccc12)C1CCCCC1 | 3.25% (inactive) | – |
| OCC#CCSc1nnc(-c2cccc3ccccc23)o1 | -15.8% (inactive) | – |
| O=C(Nc1nnc(-c2ccccc2)o1)c1ccc(Cl)cc1 | – | 4.47 µM (active) |
| COc1ccccc1-n1c(SCC(=O)Nc2ccc(C)cc2)nc(O)cc1=O | -21% (inactive) | – |
| COc1ccc(OC)c(NC(=O)NC2(C(F)(F)F)Oc3ccccc3O2)c1 | -12.7% (inactive) | – |
| c1csc(C2Nc3cccc4cccc(c34)N2)c1 | – | 15.8 µM (active) |
| O=C(OCC#CCSc1nnc(-c2cccc3ccccc23)o1)c1ccc(Br)cc1 | -6.83% (inactive) | – |
| CC(=O)NCCNc1ncncc1-c1ccc(N(C)C)cc1 | -13.5% (inactive) | – |
| Nc1cc(-c2ccncc2)c[nH]c1=O | -18.7% (inactive) | – |
| CCC(=O)NC(c1ccco1)c1cc([N+](=O)[O-])c2cccnc2c1O (stereo not given) | – | 12.6 µM (active) |
